Measured values taken from PubChem BioAssay (NCI).
Compounds without any hit were thinned out: in the full panel of roughly 83,000, 20% have a hit.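 Step 1: grow cells in 96-well plates. Step 2: add test compound at a single concentration. Step 3: incubate 48 h. Step 4: record percent growth.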 Calls of active or inactive are those of the source. How the source made its calls: active means growth percent below 10; inactive means the rest.

Test system: HL-60(TB) leukemia
Assay: NCI-60 one-dose screen, 48 h (100 = growth as untreated, 0 = no growth, -100 = all killed)
Conditions: 10 µM unless noted

SMILES | growth
Clc1cc(Cl)c(Cl)c(-c2nc(-c3cccnc3)cs2)c1 | -3.35% (active)
CCCCCN(CCCCC)C(C)C(O)c1ccc2cc(Cl)c3ccccc3c2c1 (stereo not given) | 105% (inactive)
CCCn1c(=O)c2c(nc(-c3cccc(OCCCCl)c3)n2C)n(CCC)c1=O | 107% (inactive)
Cc1c2cnccc2c(C)c2c1c1cc(CO)ccc1n2C | -20% (active)
CCCCCCCCCCCCOC(=N)N(C)C | 91.9% (inactive)
O=C(Cc1nc2ccc([N+](=O)[O-])cc2nc1CC(=O)c1ccccc1)c1ccccc1 | 31.5% (inactive)
O=[N+]([O-])c1ccc(NC(c2ccccc2)c2ccc3cccnc3c2O)cc1 (stereo not given) | -9.64% (active)
C=CCn1c(SCC(=O)Nc2ccc(C(=O)/C=C/c3ccc(OC)cc3)cc2)nnc1-c1ccc(OC)c(OC)c1 | 58.5% (inactive)
O=C(NC1CCN(Cc2ccccc2)CC1)c1cc(-c2cccnc2)nc2ccc(Cl)cc12 | 73.9% (inactive)
C=CC(=O)Nc1cccc(-c2nc(SC)nc(NCc3ccccc3)c2C#N)c1 | 50% (inactive)
Fc1ccc(Nc2ccc3cc(OCCCN4CCOCC4)ccc3n2)cc1F | 75.4% (inactive)
O=c1cc(Cl)[nH]c(=O)[nH]1 | 91.7% (inactive)
COc1ccc2nc(NC(=O)c3cc(-c4ccc(F)cc4)n4nc(-c5ccccc5)cc4n3)sc2c1 | 98.7% (inactive)
COc1cc(C2C=C(c3ccc(Cl)c(Cl)c3)N=C3SC(C)=CN32)cc(OC)c1OC (stereo not given) | 61.6% (inactive)
CCCN=C(N)c1ccc(NC(=O)c2ccc(C(=O)Nc3ccc(C(N)=NCCC)cc3)cc2)cc1 | 77% (inactive)
CCSc1ccc(C2C(Br)C(=O)N2c2cc(OC)c(OC)c(OC)c2)cc1 (stereo not given) | -9.14% (active)
CCCCCCCCCCCCCCCCCC[n+]1ccc2c(C)c3c(c(C)c2c1)c1cc(O)ccc1n3CC | 30.2% (inactive)
CCCOC(=O)Nc1nc2ccc(SCC)cc2s1 | 76.4% (inactive)
COC(=O)c1ccc(C)cc1 | 106% (inactive)
Cc1cc2nc3cc(C)c(N)cc3[n+](-c3ccccc3)c2cc1N | 63.3% (inactive)

SMILES | growth
O=S1(=O)N(Cc2ccccc2)[C@@H](Cc2ccccc2)C2O[C@H]2[C@H](Cc2ccccc2)N1Cc1ccccc1 (stereo not given in full) | 46% (inactive)
COc1cc(C(=O)/C=C/c2cc(-c3ccc4c(c3)OCO4)n[nH]2)cc(OC)c1OC | -16.6% (active)
CCCCNCCCN(CCCC)CCCNCCCC | 98.5% (inactive)
Cc1nc(Nc2ccccn2)sc1C(=O)/C=C/c1ccc(Br)cc1 | 41.7% (inactive)
Fc1ccc(-c2nnc(N3CCOCC3)c3ccccc23)cc1 | 264% (inactive)
COc1ccc(C(=O)CCC(=O)O)cc1 | 98.6% (inactive)
Cn1cc(-c2nnc(-c3cn(C)c4ncc(Br)cc34)s2)c2cc(Br)ccc21 | 106% (inactive)
Oc1ccccc1/C=N/NC(=S)NC1CC2C=CC1C2 (stereo not given) | 58.3% (inactive)
CC12CCC3C4(C)COC(c5ccccc5Cl)OC4CCC3(C)C1CC(C1=CCOC1=O)O2 (stereo not given) | 26.2% (inactive)
O=C1C=C(O)c2ccccc2C1=O.[Ag] | 96% (inactive)
COc1ccc(C(=O)OC2C(OC3C(O)COC(O[C@H]4C[C@H]5[C@@H]6CC=C7C[C@@H](O)CC[C@]7(C)[C@H]6CC[C@]5(C)[C@H]4[C@H](C)C(=O)CCC(C)C)C3OC(C)=O)OCC(O)C2O)cc1 (stereo not given in full) | -40.7% (active)
CCNC(=O)Oc1ccc(/C(=C(\C)c2ccccc2)c2ccc(OCCN(CC)CC)cc2)cc1 | 52.5% (inactive)
CCCCCCCCCN(CCCCCCCCC)C(C)C(=O)c1ccc2cc(Br)c3ccccc3c2c1 (stereo not given) | 102% (inactive)
N#Cc1ccc(NC(=O)Nc2nc3ccc(OC(F)(F)F)cc3s2)cc1 | -47% (active)
Cc1cc2nc3c4cccc(O)c4n(CCN(C)C)c3nc2cc1C | 29.2% (inactive)
CSc1nc(C)c(C(=O)CCN2CCN(c3ccccn3)CC2)s1 | 102% (inactive)
CO[C@H]1C[C@@H]2CC[C@@H](C)[C@@](O)(O2)C(=O)C(=O)N2CCCC[C@H]2C(=O)O[C@H]([C@H](C)C[C@@H]2CC[C@@H](O)[C@H](OC)C2)CC(=O)[C@H](C)C=C(C)[C@@H](O)[C@@H](OC)C(=O)[C@H](C)C[C@H](C)/C=C/C=C/C=C1C | 83% (inactive)
COc1ccc(-c2nc(-c3cc(OC)cc(OC)c3)[nH]c2-c2ccc(OC)cc2)cc1 | 30.1% (inactive)
CC/C=C\C[C@H]1C/C=C2/C(=O)C=C[C@H]2C/C=C\CCCC(=O)O1 | 7.94% (active)
Nc1nc(N)c2cc(Sc3ccc4ccccc4c3)ccc2n1 | 31.4% (inactive)
